Assay outcomes deposited in PubChem by several laboratories.
The sample as a whole holds a higher share of hits than the screen did.
RmlC RmlD mix – RmlC and RmlD coupled enzyme inhibitors, primary screen, biochemical, 384-well, compound mixtures, retest | RmlC/RmlD coupled enzyme inhibition, 384-well mixture HTS | inhibition, % at 5.5 µM | 0.39% of 110,000 active | AID 1532, 2009; in the data active = inhibition above about 30%, passing the limit was not always enough
HIV RNase H inh – HIV-1 RT RNase H inhibitors, primary screen, biochemical, fluorescence. 1.9% of 65,000 active. inhibition, % at 10 µM. RT-RNase H RNA/DNA duplex cleavage; in the data active = inhibition above about 50%
RmlCD fluor art – counter-screen for RmlC/RmlD inhibitors: fluorescence artifact, dose response, artefact control, biochemical. shares compounds with RmlC RmlD mix. RmlC/RmlD assay fluorescence artifact counter-screen. calls only. 96% of 360 active. AID 1696, 2009; call rule not given here;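 note: compound alone with no enzyme and no substrates present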
An asterisk follows results filed as active.

CCOC(=O)c1c(N)n(CCCOC(=O)c2ccco2)c2nc3ccccc3nc12 was read as RmlC RmlD mix 33.5*, HIV RNase H inh -1.6 and RmlCD fluor art active.
For CC(C)CCNC(=O)c1cc(-c2ccco2)nc2ccccc12 the results were RmlC RmlD mix 69.3.
CC1(C)CCC23CC[C@]4(C)C(OC2=O)(C3C1)[C@H]1O[C@H]1C1[C@@]2(C)CC[C@@H](O)C(C)(C)C2CC[C@]14C (stereo partly specified) was read as RmlC RmlD mix 2.3.
`O=C(COc1ccccc1Cl)NCc1ccncc1` gave RmlC RmlD mix 6.6 and HIV RNase H inh -5.7.
For COc1ccc(C#Cc2c(-c3ccsc3)oc3ccc(-c4cc(OC)c(OC)c(OC)c4)cc23)cc1 the results were RmlC RmlD mix 59.7* and RmlCD fluor art active.
For COC(=O)c1c(N)n(-c2ccc(NC(C)=O)cc2)c2nc3ccccc3nc12 the results were RmlC RmlD mix 64.1*, HIV RNase H inh 7.1 and RmlCD fluor art active.
Cn1c(C(=O)NCc2ccccn2)cc2c(=O)n3ccccc3nc21 was read as RmlC RmlD mix 95.6*, HIV RNase H inh -28.4 and RmlCD fluor art active.
Cc1oc2ccccc2c1-c1cn2c(n1)SCC2 was read as RmlC RmlD mix 51.9*, HIV RNase H inh 3.5 and RmlCD fluor art active.
COC(=O)C1=CN(CC2CCCO2)C=C(C(=O)OC)C1c1ccccc1C(F)(F)F (stereo unspecified) was read as RmlC RmlD mix 7.9.
`CCc1ccc2[nH]c(=O)c(CN(Cc3ccccc3)C(=O)Nc3ccccc3OC)cc2c1` gave RmlC RmlD mix -6.0.
`O/N=C(\c1ccc(Cl)cc1Cl)c1ncc(C(F)(F)F)cc1Cl` gave RmlC RmlD mix -7.5.
`CCc1cc(=O)oc2cc(OC(C)=O)cc(OC(C)=O)c12` gave HIV RNase H inh -5.0 and RmlCD fluor art active.
Screening O=C(c1ccco1)N1CCN(C(=O)c2cc3c(s2)-c2ccccc2OC3)CC1 returned RmlC RmlD mix 46.4*, HIV RNase H inh 29.0 and RmlCD fluor art active.
`CCn1c(-c2ccc(C)cc2)n[nH]c1=S` gave RmlC RmlD mix 5.2.
For Cc1cc(C(=O)COC(=O)C2=NNC(=O)CC2)c(C)n1-c1cccc(C(F)(F)F)c1 the results were RmlC RmlD mix 8.3.
Screening CC(CCc1ccccc1)NC(=O)C1CCN(S(=O)(=O)c2cnc[nH]2)CC1 (stereo unspecified) returned RmlC RmlD mix -29.4 and HIV RNase H inh -15.3.
`CCc1nc(SCC(=O)Nc2cccc(C(F)(F)F)c2)c2c(=O)n(C)c(=O)n(C)c2n1` gave RmlC RmlD mix -15.0 and HIV RNase H inh 16.5.
For COc1ccc(C2=NOC(c3nnc(-c4ccccc4)o3)C2)cc1 (stereo unspecified) the results were RmlC RmlD mix -14.7.
`O=C(CNS(=O)(=O)c1ccc(Br)cc1)N1CCOCC1` gave RmlC RmlD mix -11.3.
COc1ccc(-n2nnnc2S(=O)(=O)CC(=O)N2CCCCC2)cc1 was read as RmlC RmlD mix -7.4 and HIV RNase H inh 29.3.
COc1ccc(S(=O)(=O)N(C)CC(=O)N2CCN(Cc3ccccc3)CC2)cc1C was read as RmlC RmlD mix 5.5.
Screening COC(=O)[C@@H]1C[C@H]2CC[C@H](O)C[C@H]2N1Cc1ccc(C)s1 returned RmlC RmlD mix -2.5.
Screening NC(=O)c1ccc(C(F)(F)F)n(Cc2cccc(Cl)c2)c1=O returned RmlC RmlD mix -12.0.
Screening Cc1c(-c2c(C#N)c(N)nc3c2CCCCCC3)cnn1C returned RmlC RmlD mix 13.5.
CCOC(=O)COc1ccc(S(=O)(=O)N2CCc3ccccc3C2)cc1 was read as RmlC RmlD mix 4.8 and HIV RNase H inh -8.6.
For Cc1cc(=O)oc2cc(Oc3ncccn3)ccc12 the results were RmlC RmlD mix -10.0 and HIV RNase H inh -2.6.
For O=C(c1cc(C2CC2)on1)N1CCN(c2ccccc2)CC1 the results were RmlC RmlD mix 5.1.
O=C(NCC1CCCO1)c1cc(-c2ccco2)nc2ccccc12 (stereo unspecified) was read as RmlC RmlD mix 53.4*, HIV RNase H inh 10.5 and RmlCD fluor art active.
Cc1ccc(-n2c(=O)c(C#N)cc3c(=O)n4ccccc4nc32)cc1 was read as HIV RNase H inh -8.0.
CCOC(=O)CC(=O)CSc1nc(C)cc(C)c1C#N was read as RmlC RmlD mix 110.3* and RmlCD fluor art active.
Cc1c(Br)c([N+](=O)[O-])nn1C(C)C(=O)N1CCCc2ccccc21 (stereo unspecified) was read as RmlC RmlD mix -0.2.
For Cc1cc(C)nc(SCc2nc(N)nc(-c3ccccc3O)n2)n1 the results were RmlC RmlD mix 2.8 and HIV RNase H inh -32.4.
Screening Cc1ccc(NC(=O)Nc2ccccc2C#N)c(Cl)c1 returned RmlC RmlD mix 29.3.
`Cc1cccc(-n2c(=O)c(C#N)cc3c(=O)n4ccccc4nc32)c1` gave RmlC RmlD mix 83.2* and RmlCD fluor art active.
Nc1ccc(-c2nc3c(Cl)c(N)ccc3[nH]2)cc1 was read as RmlC RmlD mix 116.0*, HIV RNase H inh -4.3 and RmlCD fluor art active.
For CSc1ccc(/C=N/n2nnnc2N)cc1 the results were RmlC RmlD mix 69.0*, HIV RNase H inh -26.4 and RmlCD fluor art active.
Screening CN(C)CCNC(=O)c1cc2c(s1)-c1ccccc1OC2 returned RmlC RmlD mix 160.6* and RmlCD fluor art active.
Cc1cc(NC(=O)c2cc(C(C)C)on2)nn1Cc1ccc(Cl)cc1 was read as RmlC RmlD mix 3.7.
Screening C=CCNC(=O)c1c(CSc2ccc(Cl)cc2)noc1C(=O)NCc1ccccc1 returned RmlC RmlD mix 9.4.
For COC(=O)[C@@]1(Cc2ccc(F)cc2)[C@H]2c3cc(C(=O)N(C)C)n(Cc4c(CO)[nH]cc(C)c4=O)c3C[C@H]2CN1C(=O)c1ccccc1 the results were RmlC RmlD mix 13.6.
Screening Cc1c(C)c2cc(Cl)c(O)c(CN3CCCCC3)c2oc1=O returned RmlC RmlD mix 89.8*, HIV RNase H inh -6.6 and RmlCD fluor art active.
For COc1ccc(C2NC(=O)c3sc4nc(C)c(C(C)=O)c(-c5ccc(Cl)cc5)c4c3N2)cc1 (stereo unspecified) the results were RmlC RmlD mix 51.6* and RmlCD fluor art active.
For CCc1ccc(NC(=O)c2ccc3c(c2)C(=O)N(Cc2ccco2)C3=O)cc1 the results were RmlC RmlD mix 5.5 and HIV RNase H inh 43.2.
`CC(=O)Oc1ccc2c(=O)c(-c3ccccc3)c(C)oc2c1` gave RmlC RmlD mix 79.5* and RmlCD fluor art active.
`Cc1cc(=O)oc2cc(OC(C)C)ccc12` gave RmlC RmlD mix 4.0 and HIV RNase H inh -17.0.
Screening Cc1cc(C)c2c(n1)nn1c(NCCCN(C)C)cc(C)nc21 returned RmlC RmlD mix 86.0*, HIV RNase H inh -7.3 and RmlCD fluor art active.
`COc1ccccc1NS(=O)(=O)c1ccc(NC(=O)c2nc3nc(C)cc(C(F)F)n3n2)cc1` gave RmlC RmlD mix -5.9.
Screening CCCCn1nnnc1SCC(=O)N(CC)CC returned RmlC RmlD mix 3.5.
For CCCCn1c(=O)c(C(=O)NCc2ccncc2)c(O)c2ccccc21 the results were RmlC RmlD mix -6.3 and HIV RNase H inh 8.0.
For Cc1cnc(C(=O)Nc2ccccc2-c2ccc(C)o2)cn1 the results were RmlC RmlD mix 35.3 and HIV RNase H inh -12.5.
Screening CC1=CC(C)(C)N=C(Nc2ccc(C)cc2)S1 returned RmlC RmlD mix -7.8 and HIV RNase H inh -6.9.
Screening CN(C)CCCNS(=O)(=O)c1cc(Cl)ccc1Cl returned RmlC RmlD mix 1.8 and HIV RNase H inh 6.1.
